Reference: PubChem BioAssay (Tox21)
Results filed as inconclusive are left out. A call without a number means that no potency is given here. The source made the active and inactive calls. Calls come from the whole dose curve; as a rule, active = well fitted cell-killing curve with a large enough effect in the repeat runs; inconclusive = weak or mixed curves, or effect the other way; inactive = flat fitted curve, though single readings scatter.

Experiment: cAMP Responsive Elements (CRE) small molecule antagonists, cell-based qHTS assay: qHTS cell viability counter screen (AID 2060913); note: nearly all actives have a fitted effect of over 40% in size
Details: CRE-bla HEK293T viability, CellTiter-Glo luminescence, 5 h; series mostly up to 92.4 µM
Method in brief: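 HEK293T CRE-bla, 2,000 cells/well, 18 h preincubation; cpd in DMSO + NKH477 0.25 uM final, 3 h 37 C/5% CO2; LiveBLAzer 2 h RT, then CellTiter-Glo 30 min RT, luminescence.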

Row | Structure (SMILES) | Potency
1 | CC1C2CC(CC2C2CCCC(O)C2)C1(C)C (stereo not given) | inactive
2 | CCCCCCCCSCc1cc(C)c(O)c(CSCCCCCCCC)c1 | inactive
3 | CN1CCN(C2=Nc3ccccc3Sc3ccc(Cl)cc32)CC1 | inactive
4 | CN(C)c1ccc(CCO)cc1 | inactive
5 | CN(C)CCCN1c2ccccc2Sc2ccc(C(F)(F)F)cc21 | inactive
6 | Nc1ccc(O)cc1 | inactive
7 | O=Cc1ccc(CO)o1 | inactive
8 | C=C1CC/C=C(\C)CC[C@@H]2[C@@H]1CC2(C)C | inactive
9 | CCCCCC(C)=O | inactive
10 | CC(=O)OCCOC(C)=O | inactive
11 | C[C@]12CC[C@@H]3c4ccc(O)cc4CC[C@H]3[C@@H]1C[C@@H](O)[C@@H]2O | inactive
12 | O=C1C(N(CO)C(=O)NCO)N(CO)C(=O)N1CO (stereo not given) | inactive
13 | Cc1cccc(Nc2ccccc2C(=O)O)c1C | inactive
14 | Oc1ccc(N=Nc2ccccc2)cc1 | inactive
15 | CCOC(=O)C(C)(C)Oc1ccc(Cl)cc1 | inactive
16 | NC(=O)Nc1ccccc1 | inactive
17 | C[C@@H](O)[C@H]1C(=O)N2C(C(=O)O)=C(S[C@@H]3CN[C@H](C(=O)N(C)C)C3)[C@H](C)[C@H]12 | inactive
18 | CCCCCCCO | inactive
19 | CC(C)(C)CC(C)(C)c1ccc(O)c(-n2nc3ccccc3n2)c1 | inactive
20 | CCN(CC)CCNC(=O)c1c(C)[nH]c(/C=C2\C(=O)Nc3ccc(F)cc32)c1C | inactive

Row | Structure (SMILES) | Potency
21 | C[C@H](NC(CCc1ccccc1)C(=O)O)C(=O)N1CCC[C@H]1C(=O)O (stereo not given in full) | inactive
22 | CN[C@H]1CC[C@@H](c2ccc(Cl)c(Cl)c2)c2ccc(S(N)(=O)=O)cc21 | inactive
23 | C[C@H](CCC(=O)O)[C@H]1CC[C@H]2[C@@H]3[C@H](O)C[C@@H]4C[C@H](O)CC[C@]4(C)[C@H]3CC[C@]12C | inactive
24 | CCOC(=O)C(C)(C)C | inactive
25 | O=C(c1ccccc1)c1ccccc1O | inactive
26 | N#CC1(N)CCCCC1 | inactive
27 | CC(C)(C)C(=O)OCOC(=O)[C@@H]1N2C(=O)[C@@H](NC(=O)[C@H](N)c3ccccc3)[C@H]2SC1(C)C | inactive
28 | CCCCC(CC)COC(=O)c1ccccc1O (stereo not given) | inactive
29 | CCCC(C)C(=O)O (stereo not given) | inactive
30 | O=C(CN1CCN(Cc2ccc3c(c2)OCO3)CC1)N1c2ccccc2Sc2ccccc21 | inactive
31 | CCC1OCC(COc2ccc(Oc3ccccc3)cc2)O1 (stereo not given) | inactive
32 | CC(C)COC(=O)C(C)C | inactive
33 | O=Cc1ccc(O)c(O)c1O | inactive
34 | Cc1ccc2ncccc2c1 | inactive
35 | CCCCC/C(C=O)=C\c1ccccc1 | inactive
36 | S=C([S-])NCCNC(=S)[S-].S=C([S-])NCCNC(=S)[S-].[Mn+2].[Zn+2] | inactive
37 | CCn1nc(C(=O)O)c(=O)c2cc3c(cc21)OCO3 | inactive
38 | CCN(CC)CCOc1ccc2c(c1)C(=O)c1cc(OCCN(CC)CC)ccc1-2 | inactive
39 | C[C@H]1C[C@H]2[C@@H]3CCC4=CC(=O)C=C[C@]4(C)[C@H]3C(=O)C[C@]2(C)[C@@]1(O)C(=O)CO | inactive
40 | COc1cc(C(=O)N2CCCCCCC2)cc(OC)c1OC | inactive

Experiment: cAMP Responsive Elements (CRE) small molecule agonists, cell-based qHTS assay: qHTS cell viability counter screen (AID 2060914); note: potency is the fitted concentration of half-maximal effect;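 note: viability read after 3 h of compound exposure; nearly all actives have a fitted effect of over 50% in size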
Details: CRE-bla HEK293T viability, CellTiter-Glo luminescence, 5 h; series mostly up to 92.4 µM
Method in brief: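 CRE-bla HEK 293T cells, plated 18 h at 37 °C, were exposed to compounds for 3 h at 37 °C/5% CO2. Viability was then measured in the same wells by CellTiter-Glo luminescence after 30 min at room temperature.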

Row | Structure (SMILES) | Potency
41 | CC1C2CC(CC2C2CCCC(O)C2)C1(C)C (stereo not given) | inactive
42 | CCCCCCCCSCc1cc(C)c(O)c(CSCCCCCCCC)c1 | inactive
43 | CN1CCN(C2=Nc3ccccc3Sc3ccc(Cl)cc32)CC1 | inactive
44 | CN(C)c1ccc(CCO)cc1 | inactive
45 | CN(C)CCCN1c2ccccc2Sc2ccc(C(F)(F)F)cc21 | inactive
46 | Nc1ccc(O)cc1 | inactive
47 | O=Cc1ccc(CO)o1 | inactive
48 | C=C1CC/C=C(\C)CC[C@@H]2[C@@H]1CC2(C)C | inactive
49 | CCCCCC(C)=O | inactive
50 | CC(=O)OCCOC(C)=O | inactive
51 | C[C@]12CC[C@@H]3c4ccc(O)cc4CC[C@H]3[C@@H]1C[C@@H](O)[C@@H]2O | inactive
52 | O=C1C(N(CO)C(=O)NCO)N(CO)C(=O)N1CO (stereo not given) | inactive
53 | Cc1cccc(Nc2ccccc2C(=O)O)c1C | inactive
54 | Oc1ccc(N=Nc2ccccc2)cc1 | inactive
55 | CCOC(=O)C(C)(C)Oc1ccc(Cl)cc1 | inactive
56 | NC(=O)Nc1ccccc1 | inactive
57 | C[C@@H](O)[C@H]1C(=O)N2C(C(=O)O)=C(S[C@@H]3CN[C@H](C(=O)N(C)C)C3)[C@H](C)[C@H]12 | inactive
58 | CCCCCCCO | inactive
59 | CC(C)(C)CC(C)(C)c1ccc(O)c(-n2nc3ccccc3n2)c1 | 9.69 µM (active)
60 | CCN(CC)CCNC(=O)c1c(C)[nH]c(/C=C2\C(=O)Nc3ccc(F)cc32)c1C | inactive

Row | Structure (SMILES) | Potency
61 | C[C@H](NC(CCc1ccccc1)C(=O)O)C(=O)N1CCC[C@H]1C(=O)O (stereo not given in full) | inactive
62 | CN[C@H]1CC[C@@H](c2ccc(Cl)c(Cl)c2)c2ccc(S(N)(=O)=O)cc21 | inactive
63 | C[C@H](CCC(=O)O)[C@H]1CC[C@H]2[C@@H]3[C@H](O)C[C@@H]4C[C@H](O)CC[C@]4(C)[C@H]3CC[C@]12C | inactive
64 | CCOC(=O)C(C)(C)C | inactive
65 | O=C(c1ccccc1)c1ccccc1O | inactive
66 | N#CC1(N)CCCCC1 | inactive
67 | CC(C)(C)C(=O)OCOC(=O)[C@@H]1N2C(=O)[C@@H](NC(=O)[C@H](N)c3ccccc3)[C@H]2SC1(C)C | inactive
68 | CCCCC(CC)COC(=O)c1ccccc1O (stereo not given) | inactive
69 | CCCC(C)C(=O)O (stereo not given) | inactive
70 | O=C(CN1CCN(Cc2ccc3c(c2)OCO3)CC1)N1c2ccccc2Sc2ccccc21 | inactive
71 | CCC1OCC(COc2ccc(Oc3ccccc3)cc2)O1 (stereo not given) | inactive
72 | CC(C)COC(=O)C(C)C | inactive
73 | O=Cc1ccc(O)c(O)c1O | inactive
74 | Cc1ccc2ncccc2c1 | 54.5 µM (active)
75 | CCCCC/C(C=O)=C\c1ccccc1 | inactive
76 | S=C([S-])NCCNC(=S)[S-].S=C([S-])NCCNC(=S)[S-].[Mn+2].[Zn+2] | inactive
77 | CCn1nc(C(=O)O)c(=O)c2cc3c(cc21)OCO3 | inactive
78 | CCN(CC)CCOc1ccc2c(c1)C(=O)c1cc(OCCN(CC)CC)ccc1-2 | inactive
79 | C[C@H]1C[C@H]2[C@@H]3CCC4=CC(=O)C=C[C@]4(C)[C@H]3C(=O)C[C@]2(C)[C@@]1(O)C(=O)CO | inactive
80 | COc1cc(C(=O)N2CCCCCCC2)cc(OC)c1OC | inactive
